The record followed here is ChEMBL document CHEMBL2218924, “A broad activity screen in support of a chemogenomic map for kinase signalling research and drug discovery” (Biochem J, 2013).

Test [1] addresses T1, Serine/threonine-protein kinase 3 (Homo sapiens) (UniProt Q13188).
T1 sequence (whole entry): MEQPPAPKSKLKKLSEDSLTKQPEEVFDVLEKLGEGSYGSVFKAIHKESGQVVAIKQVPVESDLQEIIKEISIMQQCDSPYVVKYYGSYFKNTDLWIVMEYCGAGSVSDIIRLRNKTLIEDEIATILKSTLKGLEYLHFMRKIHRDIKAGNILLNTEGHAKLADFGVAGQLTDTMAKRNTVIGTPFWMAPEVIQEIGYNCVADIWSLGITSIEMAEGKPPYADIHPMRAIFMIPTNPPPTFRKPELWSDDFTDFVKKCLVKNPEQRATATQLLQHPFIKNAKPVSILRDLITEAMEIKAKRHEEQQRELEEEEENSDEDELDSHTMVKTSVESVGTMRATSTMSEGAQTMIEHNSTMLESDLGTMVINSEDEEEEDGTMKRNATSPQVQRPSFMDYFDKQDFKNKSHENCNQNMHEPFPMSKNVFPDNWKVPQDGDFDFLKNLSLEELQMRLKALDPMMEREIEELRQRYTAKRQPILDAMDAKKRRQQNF
The conditions noted are these: at 1 µM.

Test [2] concerns the target T1, Serine/threonine-protein kinase 3 (Homo sapiens). The conditions noted are these: at 10 µM.
In test [3] the target is Serine/threonine-protein kinase 24 (Homo sapiens) (UniProt Q9Y6E0). To be noted: at 1 µM.
Chain of Serine/threonine-protein kinase 24 (Homo sapiens) (Q9Y6E0 whole entry, looked up): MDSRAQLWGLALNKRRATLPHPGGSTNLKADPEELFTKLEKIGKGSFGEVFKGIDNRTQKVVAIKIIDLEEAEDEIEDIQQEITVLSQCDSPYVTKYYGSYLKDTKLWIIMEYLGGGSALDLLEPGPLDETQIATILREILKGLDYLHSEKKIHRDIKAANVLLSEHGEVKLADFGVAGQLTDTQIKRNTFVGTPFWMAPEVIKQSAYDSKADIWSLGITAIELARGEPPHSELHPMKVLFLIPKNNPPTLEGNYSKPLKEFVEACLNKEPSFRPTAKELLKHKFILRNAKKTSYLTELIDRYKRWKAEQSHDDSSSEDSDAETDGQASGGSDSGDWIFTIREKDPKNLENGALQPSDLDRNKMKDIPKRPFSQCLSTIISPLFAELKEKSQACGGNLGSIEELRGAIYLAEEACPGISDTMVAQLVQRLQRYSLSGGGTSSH
For test [4] the target is unchanged. The conditions noted are these: at 10 µM.
The target in test [5] is T2, Tyrosine-protein kinase Mer (Homo sapiens) (UniProt Q12866).
T2 sequence (whole entry): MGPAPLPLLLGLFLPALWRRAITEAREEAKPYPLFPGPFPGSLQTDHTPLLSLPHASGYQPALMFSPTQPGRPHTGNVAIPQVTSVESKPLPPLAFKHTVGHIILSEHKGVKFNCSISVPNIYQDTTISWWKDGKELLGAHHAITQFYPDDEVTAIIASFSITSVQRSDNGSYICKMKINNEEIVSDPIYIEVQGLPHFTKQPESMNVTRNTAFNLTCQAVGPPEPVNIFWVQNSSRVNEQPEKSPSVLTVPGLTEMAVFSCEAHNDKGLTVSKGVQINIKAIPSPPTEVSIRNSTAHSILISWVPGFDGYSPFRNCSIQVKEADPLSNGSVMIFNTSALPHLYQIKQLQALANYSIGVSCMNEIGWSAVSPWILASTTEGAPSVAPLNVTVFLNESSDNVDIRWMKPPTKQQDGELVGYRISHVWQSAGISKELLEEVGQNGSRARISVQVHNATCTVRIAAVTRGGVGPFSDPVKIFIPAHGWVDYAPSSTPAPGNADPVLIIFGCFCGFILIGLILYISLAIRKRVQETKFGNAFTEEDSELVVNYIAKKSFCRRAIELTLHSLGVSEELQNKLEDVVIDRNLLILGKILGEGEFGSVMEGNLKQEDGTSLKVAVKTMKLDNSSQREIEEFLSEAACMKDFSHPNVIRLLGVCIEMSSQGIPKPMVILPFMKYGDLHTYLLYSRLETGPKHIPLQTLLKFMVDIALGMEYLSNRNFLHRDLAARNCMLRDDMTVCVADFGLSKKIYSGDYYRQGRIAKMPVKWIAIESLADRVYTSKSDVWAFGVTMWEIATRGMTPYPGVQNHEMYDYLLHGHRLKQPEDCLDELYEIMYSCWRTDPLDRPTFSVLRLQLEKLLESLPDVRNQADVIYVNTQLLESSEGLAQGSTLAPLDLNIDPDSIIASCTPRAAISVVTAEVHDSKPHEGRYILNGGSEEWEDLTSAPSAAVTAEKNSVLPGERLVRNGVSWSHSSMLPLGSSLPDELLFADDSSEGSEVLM
The conditions noted are these: at 1 µM.

For test [6], the target named is T2, Tyrosine-protein kinase Mer (Homo sapiens). To be noted: at 10 µM.
The target of test [7] is Hepatocyte growth factor receptor (Homo sapiens) (UniProt P08581). The conditions noted are these: at 1 µM.
Chain of Hepatocyte growth factor receptor (Homo sapiens) (P08581 whole entry): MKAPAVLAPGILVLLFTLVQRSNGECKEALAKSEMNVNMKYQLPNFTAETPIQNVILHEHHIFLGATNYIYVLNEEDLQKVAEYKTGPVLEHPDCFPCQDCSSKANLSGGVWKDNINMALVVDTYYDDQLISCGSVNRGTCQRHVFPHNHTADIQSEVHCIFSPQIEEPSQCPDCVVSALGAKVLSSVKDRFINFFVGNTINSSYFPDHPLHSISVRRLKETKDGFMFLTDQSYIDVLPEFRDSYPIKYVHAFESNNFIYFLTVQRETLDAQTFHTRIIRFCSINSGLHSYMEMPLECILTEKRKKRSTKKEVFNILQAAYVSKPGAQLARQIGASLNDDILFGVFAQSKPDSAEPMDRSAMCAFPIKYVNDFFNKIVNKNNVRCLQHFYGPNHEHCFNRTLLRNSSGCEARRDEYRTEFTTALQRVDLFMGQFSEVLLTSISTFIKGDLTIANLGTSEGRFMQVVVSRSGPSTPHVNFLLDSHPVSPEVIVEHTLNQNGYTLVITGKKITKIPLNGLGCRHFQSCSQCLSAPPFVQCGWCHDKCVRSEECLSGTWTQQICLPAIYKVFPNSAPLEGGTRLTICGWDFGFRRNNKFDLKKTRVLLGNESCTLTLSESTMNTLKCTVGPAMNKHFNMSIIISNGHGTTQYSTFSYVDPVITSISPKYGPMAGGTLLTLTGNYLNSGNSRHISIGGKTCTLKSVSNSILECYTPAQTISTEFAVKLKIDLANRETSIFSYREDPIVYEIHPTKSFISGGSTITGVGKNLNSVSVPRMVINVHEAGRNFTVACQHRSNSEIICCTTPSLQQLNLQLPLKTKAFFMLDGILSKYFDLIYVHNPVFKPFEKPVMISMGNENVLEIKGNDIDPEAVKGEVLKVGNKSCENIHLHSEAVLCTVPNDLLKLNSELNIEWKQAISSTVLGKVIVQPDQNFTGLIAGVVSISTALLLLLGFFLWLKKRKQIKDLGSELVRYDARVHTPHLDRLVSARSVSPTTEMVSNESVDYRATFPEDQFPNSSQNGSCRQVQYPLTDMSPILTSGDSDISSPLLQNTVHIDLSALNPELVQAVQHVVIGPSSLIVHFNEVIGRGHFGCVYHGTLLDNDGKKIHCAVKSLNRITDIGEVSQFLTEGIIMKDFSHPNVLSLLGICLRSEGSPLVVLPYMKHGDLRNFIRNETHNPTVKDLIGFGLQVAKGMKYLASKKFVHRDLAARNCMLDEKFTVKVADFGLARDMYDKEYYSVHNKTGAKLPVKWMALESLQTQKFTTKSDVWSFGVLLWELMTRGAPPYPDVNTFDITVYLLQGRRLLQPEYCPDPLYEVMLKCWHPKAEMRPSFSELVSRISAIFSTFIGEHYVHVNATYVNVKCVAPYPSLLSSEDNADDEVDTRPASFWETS
The target is the same in test [8]. To be noted: at 10 µM.
The target in test [9] is MAP kinase-interacting serine/threonine-protein kinase 2 (Homo sapiens) (UniProt Q9HBH9). The conditions noted are these: at 1 µM.
Chain of MAP kinase-interacting serine/threonine-protein kinase 2 (Homo sapiens) (Q9HBH9 whole entry, looked up): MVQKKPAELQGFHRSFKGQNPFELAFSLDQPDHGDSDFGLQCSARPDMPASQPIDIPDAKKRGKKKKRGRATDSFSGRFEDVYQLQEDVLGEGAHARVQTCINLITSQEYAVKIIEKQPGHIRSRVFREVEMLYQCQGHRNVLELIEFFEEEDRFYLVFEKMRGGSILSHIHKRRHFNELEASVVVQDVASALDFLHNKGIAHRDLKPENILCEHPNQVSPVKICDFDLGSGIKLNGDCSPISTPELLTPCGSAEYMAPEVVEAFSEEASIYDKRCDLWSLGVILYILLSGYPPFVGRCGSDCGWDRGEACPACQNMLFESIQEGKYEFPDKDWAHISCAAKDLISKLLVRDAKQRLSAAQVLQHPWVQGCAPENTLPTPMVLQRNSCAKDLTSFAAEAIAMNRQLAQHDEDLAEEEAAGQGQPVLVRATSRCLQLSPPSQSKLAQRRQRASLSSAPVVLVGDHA
The target is the same in test [10]. The conditions noted are these: at 10 µM.

One may read the residual activity as the signal under treatment as a percentage of the control signal. Take `O=[N+]([O-])c1ccc(-c2nc(-c3ccc(F)cc3)c(-c3ccncc3)[nH]2)cc1`: the residual activity in test [1] was found to be 110%; in [2], 99%; in [3] it was 83%; in test [4] it was 82%; in test [5], 101%; in test [6], 107%. Also, the residual activity in test [7] is 128%; in test [8], 98%; in test [9], 109%; in [10] it was 106%.

For `O=Nc1c(-c2c(O)[nH]c3ccccc23)[nH]c2ccccc12`, the residual activity in test [1] is 6%; in test [2], 0%; in test [3], 42%; in test [4] it was 10%; in test [5], -2%; in test [6], -3%. The residual activity was 86% in test [7], 13% in [8], 62% in [9] and 18% in test [10].

In the case of `Cc1ccc(NC2=CC(=O)c3sc(C)nc3C2=O)cc1`, the residual activity was 109% in test [1]; 100% in test [2]; 78% in test [3]; 83% in test [4]; 98% in test [5]; 110% in test [6]. In addition, the residual activity was found to be 91% in test [7], 118% in [8], 98% in test [9] and 110% in test [10].

For the compound `CC(C)n1cnc2c(NCc3ccccc3)nc(NCCCO)nc21`, the residual activity in [1] came out at 111%; in test [2] it was 99%; in [3] it was 77%; in [4], 69%; in [5] it was 98%; in [6] it was 82%. Also, the residual activity in [7] is 101%; in [8], 79%; in test [9], 90%; in test [10], 80%.

For the compound `O=C1Nc2cc(Br)ccc2/C1=C1/Nc2ccccc2/C1=N\O`, the residual activity came out at 10% in [1]; 5% in test [2]; 62% in test [3]; 70% in [4]; 26% in test [5]; 4% in test [6]. In addition, the residual activity in test [7] came out at 118%; in [8], 97%; in [9], 62%; in [10], 77%.

`Nc1cccc(-c2cc3c(Oc4cccc(O)c4)ncnc3[nH]2)c1`: the residual activity was determined as 99% in test [1]; 69% in test [2]; 65% in [3]; 23% in test [4]; 81% in test [5]; 35% in test [6]. For the same compound, the residual activity in test [7] was found to be 63%; in test [8] it was 22%; in test [9] it was 68%; in test [10] it was 20%.

For `c1ccc(-c2n[nH]cc2-c2ccnc3ccccc23)nc1`, the residual activity in [1] worked out at 88%; in test [2], 88%; in test [3], 66%; in test [4] it was 65%; in test [5] it was 98%; in test [6], 85%. In addition, the residual activity in [7] was found to be 108%; in test [8], 90%; in test [9], 109%; in test [10] it was 98%.

Take `Oc1c2ccccc2c2c3c(cccc13)N=N2`: the residual activity in test [1] was determined as 16%; in test [2], 10%; in [3] it was 57%; in [4], 21%; in [5], 22%; in test [6] it was 9%. The residual activity worked out at 87% in test [7], 75% in test [8], 43% in [9] and 10% in [10].

For the compound `CC[n+]1c(/C=C/N(C)c2ccccc2)n(-c2ccccc2)c2ccc(-c3nc4ccccc4s3)cc21`, the residual activity came out at 109% in [1]; 71% in test [2]; 78% in [3]; 79% in test [4]; 113% in [5]; 48% in [6]. For the same compound, the residual activity in test [7] stood at 97%; in [8] it was 74%; in test [9], 104%; in [10] it was 63%.

Regarding `O=C1NC(=O)c2cc(Nc3ccc(F)cc3)c(Nc3ccc(F)cc3)cc21`, the residual activity was 100% in [1]; 68% in test [2]; 68% in test [3]; 54% in test [4]; 105% in test [5]; 93% in [6]. Also, the residual activity is 89% in [7], 59% in test [8], 106% in test [9] and 86% in test [10].

Take `CCC(=O)Nc1ccc2ncnc(Nc3cccc(Br)c3)c2c1`: the residual activity in test [1] was found to be 121%; in test [2] it was 91%; in test [3], 69%; in test [4], 69%; in test [5] it was 108%; in [6] it was 86%. Also, the residual activity in [7] was determined as 99%; in [8] it was 100%; in test [9] it was 30%; in test [10] it was 9%.

Regarding `NC(=O)c1ccc2[nH]c(-c3ccc(Oc4ccc(Cl)cc4)cc3)nc2c1`, the residual activity in [1] amounted to 100%; in test [2], 74%; in [3], 79%; in test [4] it was 82%; in test [5], 95%; in [6], 95%. The residual activity in test [7] came out at 128%; in test [8] it was 101%; in test [9], 61%; in [10], 19%.

`O=C(Nc1cccc(Nc2cc(Nc3cccc(C(F)(F)F)c3)ncn2)c1)C1CC1`: the residual activity in [1] was found to be 106%; in [2] it was 65%; in test [3], 69%; in [4], 42%; in test [5], 78%; in [6], 74%. The residual activity in test [7] was 103%; in test [8] it was 75%; in test [9], 39%; in test [10], 9%.

Turning to `COc1ccc(S(=O)(=O)N(CCO)c2ccccc2CN(C)C/C=C/c2ccc(Cl)cc2)cc1`, the residual activity in test [1] was 99%; in test [2] it was 78%; in [3] it was 78%; in test [4], 69%; in [5], 93%; in test [6], 83%. Further, the residual activity in [7] stood at 113%; in test [8], 120%; in test [9], 106%; in [10], 96%.

`CNc1cc2c(Nc3cccc(Br)c3)ncnc2cn1`: the residual activity amounted to 103% in test [1]; 88% in [2]; 76% in test [3]; 86% in test [4]; 96% in [5]; 84% in test [6]. Besides, the residual activity in [7] came out at 89%; in [8], 73%; in [9] it was 21%; in [10] it was 12%.

As to `Cc1ccc(S(=O)(=O)/C=C/C#N)cc1`, the residual activity in test [1] stood at 99%; in test [2], 95%; in [3] it was 86%; in test [4] it was 88%; in [5], 101%; in test [6], 108%. Also, the residual activity was determined as 96% in [7], 123% in test [8], 98% in [9] and 101% in test [10].
